Results on 32 molecules are retold here after PubChem BioAssay (NCATS).

Molecules are shown by their SMILES. Inconclusive results are not listed. Active and inactive are the calls of the source. The call rests on the fitted dose curve.
On the % scale 0 is the no-effect control and ±100 the full control effect; potency means the concentration at half of the fitted maximal effect.

The assay can be described thus: VSVG counterscreen qHTS to identify inhibitors of SARS-CoV-2 cell entry (AID 1645847). Further: nearly all actives have a fitted effect of over 65% in size. The settings on record: VSV-G pseudotyped particle entry, luciferase; series mostly up to 57.2 µM; activity change, negative = inhibition: at the top concentration. From the text: Assay Provider: Wei Zheng, Ph.D.
National Center for Advancing Translational Sciences, National Institute of Health, Rockville, MD.
SARS-CoV-2 spike protein, within the viral envelope, mediates viral attachment and infection of host cells. The SARS-CoV-2 spike protein specifically binds to the host receptor ACE2 (Angiotensin-converting enzyme 2). This interaction promotes endocytosis of the viral particle, additional events lead to viral-host cell membrane fusion and release of the viral contents, allowing viral replication.
While SARS-CoV-2 requires BSL-3 facilities for live virus work, pseudotyped partices (PP) that incorporate SARS-CoV-2 spike proteins without replication elements could facilitate studies on viral entry mechanisms in a BSL-2 setting. This PP cell entry assay could also enable screening of small molecule compound libraries in BSL-2 setting to identify inhibitors of SARS-CoV-2 cell entry.
SEQUENCE No. (e.g., 1, 2, 3, etc.); […] (e.g., Cells, Incubation, Reagent, etc.); VALUE and DESCRIPTION.
1. Cells. Seed 1500 HEK293-ACE2 cells (Expi293F with stable expression of human ACE2) in 2 microL/well media (DMEM, 10% FBS, 1x L-glutamine, 1x Pen/Strep, 1 ug/ml puromycin) in white 1536-well assay plates (Greiner #782073).
2. Incubation. Incubate at 37 degrees C with 5% CO2 overnight (~16 h).
3. Compound. Dispense 23 nL/well compounds in DMSO via pin transfer.
4. Incubation. Incubate for 1 h at 37C 5% CO2.
5. Reagent. Dispense 2 microL/well of vesicular stomatitis virus G glycoprotein (VSV-G) pseudotyped particles (PP). [a] PPs are produced with murine leukemia virus pseudo-typing.
6. Centrifugation. […]
7. Incubation. Incubate at for 48 h at 37C 5% CO2
8. Centrifugation. Remove supernatant with gentle centrifugation using a Blue Washer (BlueCat Bio).
9. Reagent. Dispense 4 microL/well of Bright-Glo Luciferase detection reagent (Promega #E2620).
10. Incubation. Incubate for 5 min at room temperature.
11. Detection. Read luminescence signal (ViewLux plate reader, PerkinElmer). Data was normalized with wells containing VSV-G PP as 100%, and wells containing bald PP (no fusion protein) as 0%.
(A counterscreen serves to expose hits that act by an unwanted route or on another target.)
Regarding `CN(C)CCOC(c1ccccc1)c1ccc(Br)cc1` (configuration not stated), the Potency was 2.71 µM (active).

With `CCCCCC(=O)O[C@]1(C(C)=O)CC[C@H]2[C@@H]3CCC4=CC(=O)CC[C@]4(C)[C@H]3CC[C@@]21C`, the Potency was 24.1 µM (active).

`CCOC(=O)C1=C(C)NC(C)=C(C(=O)OCC)C1c1ccccc1/C=C/C(=O)OC(C)(C)C`: the Potency was 1.21 µM (active).

In the case of `O=C(NCC1CN(c2ccc(N3CCOCC3=O)cc2)C(=O)O1)c1ccc(Cl)s1` (configuration not stated), the Potency was 1.71 µM (active).

For the molecule `CC(C(O)c1ccccc1)N(C)CCOC(c1ccccc1)c1ccccc1` (configuration not stated), the Potency is 21.5 µM (active).

With `CCCCCCCCCCCCCCCCC(C(=O)O)C(O)(CC(=O)O)C(=O)O` (configuration not stated), the “activity change, negative = inhibition” value is -22.3% (inactive).

Consider `Oc1ccc(Cl)cc1Cc1cc(Cl)ccc1O`, for which the Potency was 3.83 µM (active).

As to `O=c1[nH]c(=O)n([C@H]2C[C@H](O)[C@@H](CO)O2)cc1C(F)(F)F`, the Potency is 0.242 µM (active).

Consider `COC(=O)[C@H]1[C@H]2C[C@@H]3c4[nH]c5cc(OC)ccc5c4CCN3C[C@H]2C[C@@H](OC(=O)/C=C/c2ccc(O)c(OC)c2)[C@@H]1OC`, for which the Potency was 19.2 µM (active).

Take `O=C(CCCN1CCN(c2ccc(F)cc2)CC1)NC1c2ccccc2CSc2ccccc21` (configuration not stated): the Potency is 1.71 µM (active).

Consider `CCOC(=O)C(C)(C)Oc1ccc(Cl)cc1`, for which the Potency was 12.1 µM (active).

With `CCC(=O)C(CCN(C)C)(c1ccccc1)c1ccccc1`, the Potency is 3.41 µM (active).

Take `CCCSS/C(CCO)=C(\C)N(C=O)Cc1cnc(C)nc1N`: the “activity change, negative = inhibition” value was -5.29% (inactive).

In the case of `c1ccc2c(c1)Sc1ccccc1N2CC1CN2CCC1CC2` (configuration not stated), the Potency was 0.383 µM (active).

Turning to `CC(=O)c1ccc2c(c1)N(CCCN1CCC(CCO)CC1)c1ccccc1S2`, the Potency was 7.08 µM (active).

Take `Clc1ccc(C(OCCN2CCCCC2)c2ccccc2)cc1` (configuration not stated): the “activity change, negative = inhibition” value is -25.1% (inactive).

Turning to `O=C(Nc1ccccc1)OCC(CN1CCCCC1)OC(=O)Nc1ccccc1` (configuration not stated), the “activity change, negative = inhibition” value was 0.829% (inactive).

In the case of `CN(C(=O)c1c(O)c2ccccc2n(C)c1=O)c1ccccc1`, the “activity change, negative = inhibition” value was -8.7% (inactive).

As to `O[C@@H](COc1cccc2ncccc12)CN1CCN(C2c3ccccc3[C@@H]3[C@H](c4ccccc42)C3(F)F)CC1` (some centres not stated), the Potency is 0.171 µM (active).

With `COC(=O)C1=C(C)NC(C)=C(C(=O)OC(C)(C)CN(C)CCC(c2ccccc2)c2ccccc2)C1c1cccc([N+](=O)[O-])c1` (configuration not stated), the Potency is 21.5 µM (active).

As for `CCCCCCOC(=O)NC(=N)c1ccc(NCc2nc3cc(C(=O)N(CCC(=O)OCC)c4ccccn4)ccc3n2C)cc1`, the Potency was 4.82 µM (active).

With `C=CC[C@]1(O)CC[C@H]2[C@@H]3CCC4=CC(=O)CCC4=C3C=C[C@@]21C`, the Potency is 17.1 µM (active).

Take `Clc1ccccc1C(c1ccccc1)(c1ccccc1)n1ccnc1`: the Potency is 19.2 µM (active).

On to `O=C1NC2CCCCN2C12CCN(CCCN1c3ccccc3CCc3ccc(Cl)cc31)CC2` (configuration not stated), for which the Potency was 21.5 µM (active).

Consider `COC(=O)Nc1nc2ccc(S(=O)c3ccccc3)cc2[nH]1` (configuration not stated), for which the Potency is 24.1 µM (active).

On to `CCN(CC)CCOc1ccc(/C(=C(\Cl)c2ccccc2)c2ccccc2)cc1`, for which the Potency is 8.57 µM (active).

Take `Oc1c(Cl)cc(Cl)cc1Sc1cc(Cl)cc(Cl)c1O`: the Potency is 4.82 µM (active).

Take `CC1=CC(=O)c2ccccc2C1=O`: the Potency was 6.81 µM (active).

As to `CN1CCC(=C2c3ccccc3CCc3sccc32)CC1`, the Potency was 12.1 µM (active).

Consider `CCCOc1ccc2nc(NC(=O)OC)[nH]c2c1`, for which the Potency is 0.607 µM (active).

Turning to `COCCOC(=O)C1=C(C)NC(C)=C(C(=O)OC/C=C/c2ccccc2)C1c1cccc([N+](=O)[O-])c1` (configuration not stated), the Potency was 21.5 µM (active).

`CCCCC(CC)COC(=O)C(C#N)=C(c1ccccc1)c1ccccc1` (configuration not stated): the Potency was 21.5 µM (active).
